# “And” between values parts separate entries of the source, which are not always exact repeats. Equal entries are not always repeated. The source made the active and inactive calls. Unless noted, the rule behind the calls is not given here.
# Columns and labels:
# [1] = tested on: Wnt5a (protein binding on small-molecule microarray); assay: small molecules binding Wnt5a protein – biophysical, small-molecule microarray, 635/667 nm fluorescence, primary screen (AID 1142); conditions: 635 nm fluorescence, higher = more signal;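 note: fluorescence read at 667 nm with signal to noise per printed feature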
# [2] = ATP-based viability of Huh7 replicon cells – cell-based, CellTiter-Glo luminescence, basal, 48 h, cytotoxicity control for HCV replication inhibitor project, primary screen (AID 1143); conditions: higher = more signal, called active from +8 up or from −8 down;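 note: Huh7 hepatoma cells carrying a hepatitis C replication reporter with no stimulus; test concentration not given here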
# [3] = Pseudomonas biofilm growth suppression – PAO1 strain, BacTiter-Glo luminescence, LB-PBS, primary screen (AID 1144); conditions: P. aeruginosa PAO1 biofilm, 12 h, higher = more signal
# [4] = basal CRE-LacZ reporter activity in PC12 – cell-based, unstimulated, primary screen (AID 1145); conditions: no forskolin, luminescence, 4.5 h, higher = more signal, called active from +8 up or from −8 down
# [5] = forskolin-driven CRE-LacZ activity in PC12 – cell-based, CRE-LacZ reporter, forskolin-stimulated, primary screen (AID 1146); conditions: luminescence, 4.5 h, higher = more signal, called active from +8 up or from −8 down;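 note: PC12 cells with 6xCRE LacZ reporter stimulated by forskolin 10 µM; beta-galactosidase reporter signal reflecting CREB driven transcription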
# [6] = target: Streptavidin (Streptomyces avidinii) (UniProt P22629); assay: compounds binding control protein streptavidin – biophysical, small-molecule microarray, 635/667 nm fluorescence, artefact control for SMM compound annotation, primary screen (AID 1147); conditions: higher = more signal;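 note: signal reflects streptavidin binding to arrayed compounds as a control protein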
# [7] = probe aInhba binding on compound microarray – biochemical, small-molecule microarray, 635/667 nm fluorescence, primary screen (AID 1148); conditions: higher = more signal;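 note: score merges 667nm spot fluorescence with signal-to-noise for antibody binding to printed compounds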
# [8] = target: Torsin-1A (Homo sapiens) (UniProt O14656); assay: TOR1A wild-type binding on microarray – cell lysate, small-molecule microarray, lysate, 635/667 nm, primary screen (AID 1149); conditions: COS7 hTOR1A-WT lysate, 635 nm fluorescence, higher = more signal
# [9] = target: Torsin-1A (Homo sapiens) (UniProt O14656); assay: torsin A mutant lysate binding on microarrays – cell lysate, small-molecule microarray, COS7 lysate, 635/667 nm fluorescence, primary screen (AID 1150); conditions: COS7 hTOR1A mutant lysate, 635 nm fluorescence, higher = more signal;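 note: score pools 667 nm emission and signal to noise measuring lysate protein binding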
# [10] = tested on: Sonic hedgehog protein (Shh); assay: Sonic hedgehog microarray binding compounds – biochemical, small-molecule microarray, 635/667 nm fluorescence, primary screen (AID 1151); conditions: 635 nm fluorescence, higher = more signal;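 note: Shh protein binding to compounds spotted on small-molecule microarray slides; score combines spot fluorescence intensity with signal-to-noise across triplicate slides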
# [11] = optical density shifts of acrAB sulA E. coli – strain DRC41, OD650, 48 h, E. coli filamentation inducer project, primary screen (AID 1152); conditions: higher = more signal, called active from +8 up or from −8 down;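 note: E. coli MC1000 strain DRC41 lacking acrAB efflux pump and sulA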
# [12] = probe aLefty1 binding on compound microarray – biochemical, small-molecule microarray, 635/667 nm fluorescence, primary screen (AID 1153); conditions: higher = more signal;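 note: score merges spot fluorescence with signal-to-noise ratio from the scanned slide images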
# [13] = plasmodial surface anion channel blockers, osmotic lysis – cell-based, P. falciparum Indochina, OD700, 1 h, primary screen (AID 1154); conditions: P. falciparum Indochina infected RBC osmotic lysis, higher = more signal, called active from +8 up or from −8 down
# [14] = plasmodial surface anion channel blockers, osmotic lysis – cell-based, P. falciparum Indochina, OD700, 2 h, primary screen (AID 1155);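 note: lysis reports solute entry through the parasite surface anion channel PSAC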; conditions: P. falciparum Indochina infected erythrocytes, higher = more signal, called active from +8 up or from −8 down
# [15] = changes in parasitized red cell lysis, either direction – P. falciparum Indochina, OD700, 3 h, PSAC antagonist project, primary screen (AID 1156); conditions: P. falciparum-infected erythrocytes, osmotic lysis, higher = more signal, called active from +8 up or from −8 down
# [16] = plasmodial surface anion channel blockers, osmotic lysis – cell-based, P. falciparum Indochina, OD700, 18 h, primary screen (AID 1157); conditions: P. falciparum Indochina infected erythrocytes, osmotic lysis OD700, 18 h; higher = more signal, called active from +8 up or from −8 down
# [17] = S6 kinase pathway phospho-S6 level changes – cell-based, A549, cytoblot, luminescence, serum-stimulated, primary screen (AID 1158); conditions: 5 h, higher = more signal;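 note: serum-stimulated A549 lung adenocarcinoma cells; signal is phosphorylated S6 detected by cytoblot immunostaining with HRP secondary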
# [18] = target: NADPH oxidase 2 (Homo sapiens) (UniProt P04839); assay: compounds shifting NOX2 Amplex Red fluorescence – cell-based, HEK293-NOX2, PMA-stimulated, NOX inhibitor project, primary screen (AID 1159); conditions: 45 min, higher = more signal, called active from +8 up or from −8 down; note: test concentration not given here
# [19] = target: NADPH oxidase 4 (Homo sapiens) (UniProt Q9NPH5); assay: compounds shifting NOX4 Amplex Red fluorescence – cell-based, HEK293-NOX4, tetracycline-induced, NOX inhibitor project, primary screen (AID 1160); conditions: HEK293-NOX4, Amplex Red H2O2 fluorescence, 45 min; higher = more signal, called active from +8 up or from −8 down
# [20] = target: NADPH oxidase 5 (Homo sapiens) (UniProt Q96PH1); assay: compounds shifting NOX5 Amplex Red fluorescence – cell-based, HEK293-NOX5, NOX inhibitor project, primary screen (AID 1161); conditions: HEK293-NOX5, ionomycin, 45 min, higher = more signal
# NADPH oxidase 5 (Homo sapiens), sequence (Q96PH1 whole entry, looked up): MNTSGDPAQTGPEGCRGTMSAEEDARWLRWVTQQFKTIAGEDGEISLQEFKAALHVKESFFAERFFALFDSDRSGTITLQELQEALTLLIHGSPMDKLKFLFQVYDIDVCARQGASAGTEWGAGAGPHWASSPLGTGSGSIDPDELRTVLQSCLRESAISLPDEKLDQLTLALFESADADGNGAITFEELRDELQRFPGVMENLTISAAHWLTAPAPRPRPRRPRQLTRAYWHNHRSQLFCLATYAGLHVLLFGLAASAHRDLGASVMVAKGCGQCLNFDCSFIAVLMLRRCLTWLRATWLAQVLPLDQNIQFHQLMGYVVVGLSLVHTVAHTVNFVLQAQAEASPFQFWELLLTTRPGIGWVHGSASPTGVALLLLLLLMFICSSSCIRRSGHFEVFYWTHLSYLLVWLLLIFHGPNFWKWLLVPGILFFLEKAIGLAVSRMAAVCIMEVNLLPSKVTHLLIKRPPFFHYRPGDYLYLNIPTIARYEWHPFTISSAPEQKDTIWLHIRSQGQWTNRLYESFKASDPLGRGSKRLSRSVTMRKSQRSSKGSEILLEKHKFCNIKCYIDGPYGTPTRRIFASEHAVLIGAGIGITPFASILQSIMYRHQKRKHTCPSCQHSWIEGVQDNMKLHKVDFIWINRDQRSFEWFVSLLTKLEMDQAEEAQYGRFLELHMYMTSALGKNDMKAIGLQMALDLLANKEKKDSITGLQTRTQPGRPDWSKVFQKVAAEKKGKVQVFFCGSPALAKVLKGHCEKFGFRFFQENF
# Streptavidin (Streptomyces avidinii), sequence (P22629 whole entry, looked up): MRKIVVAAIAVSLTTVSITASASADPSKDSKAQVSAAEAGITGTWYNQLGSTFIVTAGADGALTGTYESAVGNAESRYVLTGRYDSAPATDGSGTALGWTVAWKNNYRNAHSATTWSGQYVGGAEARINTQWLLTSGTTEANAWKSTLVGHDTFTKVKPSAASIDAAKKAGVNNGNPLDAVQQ
# NADPH oxidase 2 (Homo sapiens), sequence (P04839 whole entry, looked up): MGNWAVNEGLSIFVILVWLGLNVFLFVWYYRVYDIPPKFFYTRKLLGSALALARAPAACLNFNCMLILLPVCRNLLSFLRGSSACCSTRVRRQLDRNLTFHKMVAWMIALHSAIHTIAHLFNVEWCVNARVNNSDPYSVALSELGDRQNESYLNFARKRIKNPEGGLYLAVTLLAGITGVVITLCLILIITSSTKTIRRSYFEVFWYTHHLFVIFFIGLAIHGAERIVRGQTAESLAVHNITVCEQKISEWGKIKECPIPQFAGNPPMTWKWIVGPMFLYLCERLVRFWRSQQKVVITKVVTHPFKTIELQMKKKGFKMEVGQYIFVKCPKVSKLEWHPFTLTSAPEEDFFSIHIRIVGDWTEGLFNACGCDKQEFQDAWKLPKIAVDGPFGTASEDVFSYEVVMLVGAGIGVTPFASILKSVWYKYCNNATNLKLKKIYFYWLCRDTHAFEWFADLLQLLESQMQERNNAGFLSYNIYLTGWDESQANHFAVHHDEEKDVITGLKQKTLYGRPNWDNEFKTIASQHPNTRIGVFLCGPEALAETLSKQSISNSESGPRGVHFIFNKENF
# NADPH oxidase 4 (Homo sapiens), sequence (Q9NPH5 whole entry, looked up): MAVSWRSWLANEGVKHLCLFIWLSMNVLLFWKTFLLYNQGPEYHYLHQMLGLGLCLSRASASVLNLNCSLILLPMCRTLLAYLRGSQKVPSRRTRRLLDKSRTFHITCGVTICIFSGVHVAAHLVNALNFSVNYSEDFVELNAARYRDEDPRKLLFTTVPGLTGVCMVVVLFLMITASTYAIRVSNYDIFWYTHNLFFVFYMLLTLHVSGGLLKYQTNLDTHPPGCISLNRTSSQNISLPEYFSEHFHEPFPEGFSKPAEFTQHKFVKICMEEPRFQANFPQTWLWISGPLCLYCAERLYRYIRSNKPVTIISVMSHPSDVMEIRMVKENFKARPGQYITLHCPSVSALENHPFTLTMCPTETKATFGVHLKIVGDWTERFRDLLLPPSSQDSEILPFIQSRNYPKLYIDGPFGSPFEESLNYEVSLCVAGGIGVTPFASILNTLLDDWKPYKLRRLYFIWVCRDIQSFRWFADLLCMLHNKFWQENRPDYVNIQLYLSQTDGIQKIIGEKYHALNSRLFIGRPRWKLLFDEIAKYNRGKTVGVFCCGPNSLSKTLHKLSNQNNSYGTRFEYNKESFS
# Torsin-1A (Homo sapiens), sequence (O14656 whole entry, looked up): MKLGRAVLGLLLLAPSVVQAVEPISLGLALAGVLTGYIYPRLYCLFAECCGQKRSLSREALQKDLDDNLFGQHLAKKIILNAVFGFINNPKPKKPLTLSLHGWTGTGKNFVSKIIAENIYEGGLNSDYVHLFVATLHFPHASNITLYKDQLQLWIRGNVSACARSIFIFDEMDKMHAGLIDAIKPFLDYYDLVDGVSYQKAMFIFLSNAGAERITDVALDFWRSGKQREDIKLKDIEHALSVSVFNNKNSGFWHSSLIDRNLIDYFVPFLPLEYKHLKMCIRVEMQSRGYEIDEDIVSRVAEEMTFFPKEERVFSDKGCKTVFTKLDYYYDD
smiles,measurement,setting,value
C=CCN(C(=O)C1N(CCCCCCO)C(=O)C2C(C(=O)O)C3C=CC21O3)C(C)(C)C (stereo not given),composite z-score,[1],-1.54 and -1.09
same,z-score,[2],0.317 (inactive) and 0.148 (inactive)
same,z-score,[3],1.99 (inactive) and 1.42 (inactive)
same,z-score,[4],0.992 (inactive) and -0.216 (inactive)
same,z-score,[5],0.129 (inactive) and 0.453 (inactive)
same,composite z-score,[6],-1.47 and -1.01
same,composite z-score,[7],-0.251 and -0.278
same,composite z-score,[8],-3.52 and -3.83
same,composite z-score,[9],-3.07 and -2.82
same,composite z-score,[10],-1.68 and -1.49
same,z-score,[11],-0.32 (inactive) and -0.471 (inactive)
same,composite z-score,[12],-0.0573 and 0.0451
same,z-score,[13],0.203 (inactive) and 0.288 (inactive)
same,z-score,[14],0.357 (inactive) and -0.387 (inactive)
same,z-score,[15],-0.395 (inactive) and -0.274 (inactive)
same,z-score,[16],-0.28 (inactive) and -0.404 (inactive)
same,z-score,[17],0.473 and -0.117
same,z-score,[18],0.93 (inactive) and 0.763 (inactive)
same,z-score,[19],-0.0347 (inactive) and 0.143 (inactive)
same,z-score,[20],0.588 and 1.41
CON(C)C(=O)c1nnc2c3ccccc3n(S(=O)(=O)c3ccc(C)cc3)c2n1,composite z-score,[1],0.26 and 0.335
same,z-score,[2],0.24 (inactive) and 0.0218 (inactive)
same,z-score,[3],1.36 (inactive) and 0.0837 (inactive)
same,z-score,[4],1.37 (inactive) and 1.28 (inactive)
same,z-score,[5],-0.0387 (inactive) and -0.484 (inactive)
same,composite z-score,[6],1.31 and 1.67
same,composite z-score,[7],0.0543 and -0.0018
same,composite z-score,[8],0.201 and 1.19
same,composite z-score,[9],0.492 and 1.11
same,composite z-score,[10],0.642 and 1.22
same,z-score,[11],-0.162 (inactive) and 0.162 (inactive)
same,composite z-score,[12],-0.262 and -0.368
same,z-score,[13],1.21 (inactive) and 2.08 (inactive)
same,z-score,[14],0.0579 (inactive) and 0.454 (inactive)
same,z-score,[15],-0.212 (inactive) and 0.184 (inactive)
same,z-score,[16],-0.096 (inactive) and 0.149 (inactive)
same,z-score,[17],-0.375 and 0.313
same,z-score,[18],0.442 (inactive) and -1.24 (inactive)
same,z-score,[19],0.882 (inactive) and 0.0607 (inactive)
same,z-score,[20],0.436 and 0.278
C[N+](C)(C)CCCCNC(=O)[C@H]1C[C@H]2C(=O)N[C@@H](CCCC[N+](C)(C)C)C(=O)N2[C@H]1c1ccc(O)cc1,composite z-score,[1],0.96 and 0.388
same,z-score,[2],0.171 (inactive) and -2.13 (inactive)
same,z-score,[3],-0.597 (inactive) and -1.3 (inactive)
same,z-score,[4],-0.541 (inactive) and 0.679 (inactive)
same,z-score,[5],0.485 (inactive) and -0.16 (inactive)
same,composite z-score,[6],0.16 and -1.27
same,composite z-score,[7],-0.154 and -0.251
same,composite z-score,[8],2.32 and 1.51
same,composite z-score,[9],0.287 and 0.683
same,composite z-score,[10],2.27 and 2.33
same,z-score,[11],-0.0772 (inactive) and -0.0145 (inactive)
same,composite z-score,[12],-0.0984 and -0.447
same,z-score,[13],-0.373 (inactive) and 0.369 (inactive)
same,z-score,[14],-0.114 (inactive) and -1.21 (inactive)
same,z-score,[15],-1.78 (inactive) and -0.688 (inactive)
same,z-score,[16],0.154 (inactive) and -2.13 (inactive)
same,z-score,[17],-0.809 and 0.448
same,z-score,[18],-1.13 (inactive) and -2.89 (inactive)
same,z-score,[19],-0.108 (inactive) and -3.27 (inactive)
same,z-score,[20],-0.693 and -2.66
CCOC(=O)[C@H](CC(C)C)NC(=O)CCC1CC(OC(=O)NCc2cccc3ccccc23)CC2(CCCC(COC(=O)NCc3ccccc3)O2)O1 (stereo not given in full),composite z-score,[1],-0.147
same,z-score,[2],-0.649 (inactive)
same,z-score,[3],-0.583 (inactive)
same,z-score,[4],0.286 (inactive)
same,z-score,[5],1.5 (inactive)
same,composite z-score,[6],-0.339
same,composite z-score,[7],0.0038
same,composite z-score,[8],-1.07
same,composite z-score,[9],-0.964
same,composite z-score,[10],-0.0293
same,z-score,[11],-0.42 (inactive)
same,composite z-score,[12],-0.393
same,z-score,[13],0.56 (inactive)
same,z-score,[14],-0.166 (inactive)
same,z-score,[15],-1.33 (inactive)
same,z-score,[16],0.097 (inactive)
same,z-score,[17],-0.194
same,z-score,[18],0.209 (inactive)
same,z-score,[19],0.0251 (inactive)
same,z-score,[20],0.281
CCOC(=O)C[C@H]1[C@H](OC(=O)c2ccccc2-c2ccccc2)[C@@H](NC(=O)Cc2ccc(OC)cc2)c2cc(OCCCO)ccc2N1C(=O)Cc1ccc(OC)cc1,composite z-score,[1],0.18 and 0.0684
same,z-score,[2],-0.093 (inactive) and -0.267 (inactive)
same,z-score,[3],0.0825 (inactive)
same,z-score,[4],0.656 (inactive) and 0.671 (inactive)
same,z-score,[5],-1.2 (inactive) and 0.454 (inactive)
same,composite z-score,[6],0.325 and -0.401
same,composite z-score,[7],0.0082 and 0.109
same,composite z-score,[8],-0.0109 and -0.752
same,composite z-score,[9],0.24 and 0.161
same,composite z-score,[10],0.857 and -0.501
same,z-score,[11],2.52 (inactive) and -0.448 (inactive)
same,composite z-score,[12],0.349 and -0.0601
same,z-score,[13],2.32 (inactive) and 2.14 (inactive)
same,z-score,[14],-0.672 (inactive) and 0.269 (inactive)
same,z-score,[15],0.308 (inactive) and -0.142 (inactive)
same,z-score,[16],-1.18 (inactive) and 0.255 (inactive)
same,z-score,[17],0.551 and -0.0127
same,z-score,[18],1.61 (inactive) and 0.265 (inactive)
same,z-score,[19],-0.904 (inactive) and 0.828 (inactive)
same,z-score,[20],1.79 and 0.274
C=CCN(Cc1ccccc1)C(=O)C1N(CCOCCO)C(=O)C2C(C(=O)O)C3C=CC21O3 (stereo not given),composite z-score,[1],-0.0792 and -1.24
same,z-score,[2],-2.27 (inactive) and 0.247 (inactive)
same,z-score,[3],-0.0168 (inactive)
same,z-score,[4],-0.484 (inactive) and -0.753 (inactive)
same,z-score,[5],-0.347 (inactive) and -0.736 (inactive)
same,composite z-score,[6],-1.36 and -1.24
same,composite z-score,[7],-0.282 and -0.0645
same,composite z-score,[8],-2.62 and -3.49
same,composite z-score,[9],-1.89 and -3.16
same,composite z-score,[10],-1.64 and -2
same,z-score,[11],2.01 (inactive) and 0.924 (inactive)
same,composite z-score,[12],0.0429 and 0.101
same,z-score,[13],-0.451 (inactive) and 0.417 (inactive)
same,z-score,[14],-1.31 (inactive) and -0.103 (inactive)
same,z-score,[15],-1.39 (inactive) and -0.519 (inactive)
same,z-score,[16],-1.71 (inactive) and 0.0394 (inactive)
same,z-score,[17],0.506 and 0.245
same,z-score,[18],1.22 (inactive) and 0.583 (inactive)
same,z-score,[19],-0.586 (inactive) and -2.52 (inactive)
same,z-score,[20],0.93 and -0.825

# From PubChem BioAssay
